Test [1] in a line: HPAF-II 18hr Apoptosis Induction qHTS against the NCATS CANVASS Library (AID 1347360). The procedure, abridged:
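Caspase-Glo 3/7 luminescence (DEVD substrate) after 15 min RT; HPAF-II, 500 cells/well, 18 h compound exposure at 37 degrees C, qHTS series; doxorubicin control 0.1nM - 4uM.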

A short description of test [2]: HEK293 12hr Apoptosis Induction qHTS against the NCATS CANVASS Library (AID 1347361). Put shortly:
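500 HEK293 cells/well; cpds pin-transferred, 11-pt conc series; 12 h, 37 degrees C/5% CO2; Caspase-Glo 3/7 added, 15 min RT dark; luminescence.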

The test system of test [3] is NAD(P)H diaphorase (Clostridium kluyveri). As to the kind of experiment: Diaphorse counterscreen qHTS: Assay Interference Panel against the NCATS CANVASS Library (AID 1347362). The procedure, abridged:
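Counterscreen for coupling-enzyme interference: resorufin fluorescence from resazurin/NADH turnover, read after 5 min at room temperature. Compounds were tested over an 11-point series after 15 min dark preincubation with diaphorase in PBS-Tween.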
In general terms: A counterscreen serves to expose hits that act by an unwanted route or on another target.

Test [4] concerns the target Luciferin 4-monooxygenase (Photinus pyralis) (UniProt P08659). As to the kind of experiment: Firefly luciferase counterscreen qHTS: Assay Interference Panel against the NCATS CANVASS Library (AID 1347363). Further: series mostly up to about 57 µM. Put shortly:
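Luminescence inhibition readout: compounds (11-point qHTS) sat 15 min at room temperature with substrate mix (0.013 mM luciferin and ATP), then firefly luciferase was added and signal read 5 min later.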

Test [5] in a line: KB-8-5-11 Cancer Cell Toxicity qHTS against the NCATS CANVASS Library (AID 1347364). Further: series mostly up to about 46 µM; nearly all actives have a fitted effect of over 75% in size. Put shortly:
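Terse: KB-8-5-11, 500 cells/well, 72 hr, 37C/5% CO2, 11-pt titration, CellTiter-Glo readout; confirmatory runs ± 1uM tariquidar in medium.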
A general note: Quantitative high-throughput screening tests each substance at several concentrations.

Test [6] in a line: KB-3-1 Cancer Cell Toxicity qHTS against the NCATS CANVASS Library (AID 1347366). Further: series mostly up to about 46 µM; nearly all actives have a fitted effect of over 75% in size. Put shortly:
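500 KB-3-1 cells/well; compounds pin-transferred, 11-pnt series; 72 hr, 37C/5% CO2; CellTiter-Glo, 10 min RT; luminescence read-out.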

The nature of test [7]: qHTS for ATAD5 Agonist screened against the NCATS CANVASS Library (AID 1347367). The procedure, abridged: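 Luminescence read-out: ATAD5-driven luciferase in stably transfected HEK 293T cells, which rises post-transcriptionally with DNA damage. Cells were exposed 16hr at 37C to test compound; a CellTiter-Fluor fluorescence read (1hr) measured viability first.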
Test [8] in a line: G06 Cancer Cell Toxicity qHTS against the NCATS CANVASS Library (AID 1347368). Further: series mostly up to about 46 µM; nearly all actives have a fitted effect of over 60% in size. The procedure, abridged:
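Cells were plated at 500 per well, then compounds were added over an 11-point range. After 72 hr at 37C, CellTiterGlo was added and luminescence measured as ATP content.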

The nature of test [9]: MCF7 Cancer Cell Toxicity qHTS against the NCATS CANVASS Library (AID 1347369). Further: series mostly up to about 46 µM. The procedure, abridged: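 Luminescent ATP signal (CellTiterGlo) served as the cytotoxicity read-out after MCF7 breast cancer cells had been incubated 72 hr at 37C with natural products in an 11-point titration.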
The nature of test [10]: qHTS for ATAD5 Antagonist screened against the NCATS CANVASS Library (AID 1347370).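 Further: HEK293T cells carrying an ATAD5 luciferase reporter co-treated with 10 µM 5-fluorouridine; series mostly up to about 46 µM; nearly all actives have a fitted effect of over 65% in size.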 Put shortly: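 Compounds (11-point) co-dosed with 10 µM 5-FUrd for 16 h at 37 °C onto HEK293T-ATAD5 luciferase reporter cells. Viability measured by CellTiter-Fluor fluorescence, then ATAD5 reporter signal by luminescence.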
The nature of test [11]: J3T Cancer Cell Toxicity qHTS against the NCATS CANVASS Library (AID 1347371).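 Further: J3T is a canine glioma cancer cell line seeded at 500 cells per well; series mostly up to about 46 µM.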 The procedure, abridged:
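Luminescence from CellTiterGlo, reporting cellular ATP, serves as the viability measure after 72 hr compound treatment of J3T canine glioma cells seeded at 500 cells/well.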

The target of test [12] is Nuclear receptor subfamily 1 group I member 3 (Homo sapiens) (UniProt Q14994). The experiment in a line: qHTS for Constitutive Androstane Receptor (CAR) Antagonist screened against the NCATS CANVASS Library (AID 1347372).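 Further: cells stimulated with 50 nM CITCO agonist so inhibition reflects antagonism; series mostly up to about 46 µM.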 Put shortly:
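Antagonist mode: compound added alongside 50 nM CITCO to HepG2-hCAR-CYP2B6 reporter cells, 24hr at 37C. Viability by CellTiter-Fluor fluorescence, then CAR-driven luciferase by ONE-Glo luminescence.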

Test [13] has the same target. The experiment in a line: qHTS for Constitutive Androstane Receptor (CAR) Agonist screened against the NCATS CANVASS Library (AID 1347373).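 Further: every well also contained 1.5 µM PK11195 alongside the test compound.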 The procedure, abridged: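 Cells were plated and allowed to attach for 4hr, then dosed with compound in an 11-point series alongside 1.5uM PK11195. After 24hr at 37C, viability was measured fluorometrically and CAR-driven CYP2B6 reporter luminescence was recorded.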

Test [14] is described as follows: 10-beta competent E. coli microbial cell viability qHTS against the NCATS CANVASS Library (AID 1347376). Further: series mostly up to about 46 µM. The procedure, abridged: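 Bacterial suspension diluted to 0.2 OD was dosed with compounds, 11-point series, then held overnight at 37C. BacTiter-Glo reagent was added, and after 20 min at room temperature ATP-dependent luminescence was measured.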
Test [15] in a line: DH5-alpha competent E. coli microbial cell viability qHTS against the NCATS CANVASS Library (AID 1347377). To be noted: outcome: dose series up to 46.1 µM. Put shortly: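 Bacteria were dispensed at 0.2 OD, then compounds were pin-transferred. Plates were incubated overnight at 37C, after which BacTiter-Glo was added and luminescence measured 20 min later.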
Test [16] can be described thus: qHTS for H2AX Agonists against the NCATS CANVASS Library (AID 1347378). Put shortly: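 TR-FRET readout (ex 320 nm, em 665/620 nm ratio) of phospho-H2AX (S139) in CHO-K1 lysates. Cells treated 3 hr at 37C with compound titration, 0.76% DMSO; lysis 30 min, antibody detection 24 hr at RT.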
A short description of test [17]: qHTS for Inflammasome Signaling Inhibitors: IL-1-beta AlphaLISA screen against the NCATS CANVASS Library (AID 1347379).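 Further: human THP-1 cells primed with LPS then triggered with ATP; secreted IL-1B measured as AlphaLISA emission at 615 nm; lower signal means less IL-1B release which is the wanted effect.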 The procedure, abridged: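 Secreted IL-1B from human THP-1 cells quantified by AlphaLISA 16 hr after compound addition (final up to 57.5 uM). A 1 hr compound pretreatment preceded inflammasome activation with 250 ng/mL LPS plus 1.25 mM ATP (final).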

Test [18] in a line: qHTS for Antimalaria activity screened against the NCATS CANVASS Library (AID 1347380). Further: nearly all actives have a fitted effect of over 40% in size. Further: potency means the concentration at half of the fitted maximal effect. Put shortly:
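Compounds are titrated over 11 concentrations onto Dd2 parasite cultures (0.3% parasitemia, 2.5% hematocrit). Growth over 72 h at 37C in low oxygen is measured as SYBR Green DNA fluorescence after lysis.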

Test [19] in a line: Inflammasome Signaling qHTS Counterscreen: IL-1-beta AlphaLISA counterscreen against the NCATS CANVASS Library (AID 1347381).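 Further: cell-free check with purified IL-1β in medium and no THP-1 cells; series mostly up to about 57 µM.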 The procedure, abridged: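 Purified IL-1-beta (4 pg/well) + compound, 11-pt conc. series; acceptor beads 6 ug/mL + biotin-Ab 0.6 nM final, 1 h RT; SA-donor 24 ug/ml final, 30 min dark RT; read ex 680/em 615.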
Test [20] in a line: SDT Cancer Cell Toxicity qHTS against the NCATS CANVASS Library (AID 1347365).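 Further: SDT canine glioma cells 500 per well in 1536 well plates; series mostly up to about 46 µM; nearly all actives have a fitted effect of over 60% in size.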 The procedure, abridged: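 Cytotoxicity is measured from cellular ATP: compounds in an 11-point concentration series are pinned onto SDT cells, incubated 72 hr at 37C, then CellTiterGlo is added and luminescence read.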

Structures are written as SMILES. Records with an inconclusive call do not appear. Active and inactive are the calls of the source. The call rests on the fitted dose curve; in most records, active means well fitted curve in the direction sought with a large enough effect; inconclusive means small, poorly fitted or top-dose-only effect, or another doubt; inactive means no such curve, though single readings can be large; an effect the other way counts as inactive or inconclusive.

Sequence of Nuclear receptor subfamily 1 group I member 3 (Homo sapiens) (Q14994 whole entry, looked up): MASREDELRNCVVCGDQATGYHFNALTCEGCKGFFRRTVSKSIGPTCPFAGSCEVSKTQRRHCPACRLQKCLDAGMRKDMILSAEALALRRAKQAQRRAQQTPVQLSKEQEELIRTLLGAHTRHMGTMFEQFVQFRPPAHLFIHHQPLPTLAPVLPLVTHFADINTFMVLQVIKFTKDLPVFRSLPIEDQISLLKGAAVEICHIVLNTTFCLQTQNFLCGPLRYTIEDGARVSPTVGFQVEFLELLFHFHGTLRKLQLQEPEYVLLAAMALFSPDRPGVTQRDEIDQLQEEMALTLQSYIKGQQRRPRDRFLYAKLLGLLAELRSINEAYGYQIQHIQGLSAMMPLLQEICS
Sequence of Luciferin 4-monooxygenase (Photinus pyralis) (P08659 whole entry, looked up): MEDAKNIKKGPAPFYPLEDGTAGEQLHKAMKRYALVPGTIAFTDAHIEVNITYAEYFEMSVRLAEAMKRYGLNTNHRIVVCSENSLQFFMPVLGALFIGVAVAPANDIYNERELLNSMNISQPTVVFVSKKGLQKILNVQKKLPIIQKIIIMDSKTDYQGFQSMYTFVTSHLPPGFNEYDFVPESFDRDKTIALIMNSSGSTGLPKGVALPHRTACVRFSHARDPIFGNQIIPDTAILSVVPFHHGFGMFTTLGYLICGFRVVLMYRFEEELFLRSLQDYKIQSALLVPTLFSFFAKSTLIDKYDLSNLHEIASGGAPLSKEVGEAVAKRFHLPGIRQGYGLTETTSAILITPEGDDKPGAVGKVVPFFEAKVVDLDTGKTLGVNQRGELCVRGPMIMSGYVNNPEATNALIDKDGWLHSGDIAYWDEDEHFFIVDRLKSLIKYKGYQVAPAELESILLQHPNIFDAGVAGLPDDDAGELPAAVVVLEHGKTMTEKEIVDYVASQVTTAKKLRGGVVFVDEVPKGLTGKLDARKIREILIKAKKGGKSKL

Regarding `COc1ccc2[nH]cc(CCN)c2c1`, the outcome in test [1], in test [2], in [3], in test [4], in test [5] and in test [6] was inactive. Besides, the compound was called inactive in test [7], in test [8], in test [9], in test [10], in test [11] and in test [12]. In addition, the compound was classed as inactive in [13], in [14], in test [15], in test [16], in test [17] and in [19]. For the same compound, the Potency result in [18] was “inactive”.
Turning to `O=C1C[C@@H]2OCC=C3CN4CC[C@]56c7ccccc7N1[C@H]5[C@H]2[C@H]3C[C@H]46`, the call in test [1], in [2], in [3], in test [4], in [5] and in test [20] was inactive. The compound was classed as inactive in [6], in test [7], in test [8], in test [9], in test [10] and in test [11]. Further, the compound was classed as inactive in [12], in test [13], in test [14], in test [15], in test [16] and in [17]. The call in test [19] was inactive. Moreover, the Potency in test [18] was 13 µM (active).

The values above are taken from PubChem BioAssay (NCATS).
